The term Inhibition denotes the relative decrease from the control value, in per cent.

Molecules are shown by their SMILES. For part of these data: Measured potencies and affinities stand elsewhere.

Here are results for 25 molecules from ChEMBL document CHEMBL4296182, “CO-ADD screening of NIH NCI Diversity Set V”.

In assay [1] the test system is Staphylococcus aureus. The assay is described as follows: Antibacterial activity against Staphylococcus aureus MRSA ATCC 43300 (CO-ADD:GP_020); MIC in CAMBH media using NBS plates, by Resazurin F(560/590). Particulars: Concentration 20 uM, ASSAY_TEST Inhibition of Bacterial Growth, detection method Resazurin, Fluorescence (ex560/em590), MEDIA CAMHB, plate type 384well, CORNING #3640, time 18 hr. The format is functional. Background: Resazurin is reduced to fluorescent resorufin, in cell work by metabolically active cells.

In assay [2] the test system is Acinetobacter baumannii. Description: Antibacterial activity against Acinetobacter baumannii ATCC 19606 (CO-ADD:GN_034); MIC in CAMBH media using NBS plates, by Resazurin F(560/590). The format is functional. The conditions noted are these: Concentration 20 uM, ASSAY_TEST Inhibition of Bacterial Growth, detection method Resazurin, Fluorescence (ex560/em590), MEDIA CAMHB, plate type 384well, CORNING #3640, time 18 hr.

The subject of assay [3] is Escherichia coli. Description: Antibacterial activity against Escherichia coli ATCC 25922 (CO-ADD:GN_001); MIC in CAMBH media using NBS plates, by Resazurin F(560/590). The format is functional. Particulars: Concentration 20 uM, ASSAY_TEST Inhibition of Bacterial Growth, detection method Resazurin, Fluorescence (ex560/em590), MEDIA CAMHB, plate type 384well, CORNING #3640, time 18 hr.

In assay [4] the test system is Klebsiella pneumoniae. The conditions noted are these: Concentration 20 uM; ASSAY_TEST Inhibition of Bacterial Growth; detection method Absorption (OD600); MEDIA CAMHB; plate type 384well; NBS; CORNING #3640; time 18 hr.
In assay [5] the test system is Candida albicans. Particulars: 20 µM.
Assay [6] concerns Cryptococcus neoformans. The conditions noted are these: Concentration 20 uM; ASSAY_TEST Inhibition of Fungal Growth; detection method Resazurin; Absorption (OD600-OD570); plate type 384well; NBS; CORNING #3640.

Regarding `CCCCOC(=O)c1cccnc1`, the Inhibition was 2.44% in assay [1]; -6.99% in assay [2]; 12.49% in assay [3]; 13.5% in assay [4]; 1.04% in assay [5]; -0.89% in assay [6].
In the case of `COC(=O)c1cc(C)c(C)cc1NC1OC(CO)C(O)C1O` (stereo not given), the Inhibition in assay [1] was -3.53%; in assay [2] it was 7.51%; in assay [3], -12.77%; in assay [4], 12.31%; in assay [5] it was 6.05%; in assay [6], -3.92%.
As for `CCNc1nn2ccccc2c1/C=C(/C#N)C(=O)OCC`, the Inhibition was 10.32% in assay [1]; -16.65% in assay [2]; 7.73% in assay [3]; 11.76% in assay [4]; 8.75% in assay [5]; -8.42% in assay [6].
Regarding `CC1=NN(c2ccccc2)C(=O)C1C(=S)SC1CC(=O)NC1=O` (stereo not given), the Inhibition in assay [1] is 3.9%; in assay [2], 14.97%; in assay [3], -13.13%; in assay [4], 16.67%; in assay [5], 6.57%; in assay [6], 3.97%.
As to `CC(C)(C)NC(=O)c1ccc(C(=O)NC(C)(C)C)cc1`, the Inhibition was -9.07% in assay [1]; -9.96% in assay [2]; 2.15% in assay [3]; 15.3% in assay [4]; 8.15% in assay [5]; -7.37% in assay [6].
As to `O=c1[nH]c(=S)c2ncn(-c3ccccc3)c2[nH]1`, the Inhibition was -3.01% in assay [1]; -10.26% in assay [2]; 3.12% in assay [3]; 1.95% in assay [4]; 9.78% in assay [5]; -2.67% in assay [6].
Consider `N#C/C(=C\c1cc(O)c(O)c(O)c1)C(N)=O`, for which the Inhibition in assay [1] was -3.49%; in assay [2], 6.06%; in assay [3], 5.21%; in assay [4] it was 9.86%; in assay [5], 5.49%; in assay [6], -11.36%.
As for `C=CCNc1ncnc2sc(SC)nc12`, the Inhibition in assay [1] is -6.85%; in assay [2], 14.45%; in assay [3], 5.94%; in assay [4], 7.44%; in assay [5] it was 10.1%; in assay [6] it was -10.12%.
In the case of `Nc1c(Cl)ncnc1NCCO`, the Inhibition was -0.51% in assay [1]; -7.14% in assay [2]; 3.3% in assay [3]; 8.13% in assay [4]; 2.14% in assay [5]; -0.36% in assay [6].
As to `Cc1cc(-c2ccc(N3C(=O)CC4(CCCC4)C3=O)c(C)c2)ccc1N1C(=O)CC2(CCCC2)C1=O`, the Inhibition was 2.65% in assay [1]; -13.47% in assay [2]; 9.87% in assay [3]; -0.13% in assay [4]; 4.32% in assay [5]; -5.08% in assay [6].
Consider `COc1ccccc1N1C(=O)CC(Sc2ccccc2N)C1=O` (stereo not given), for which the Inhibition in assay [1] was 13.62%; in assay [2], 1.84%; in assay [3], 10.06%; in assay [4], 1.73%; in assay [5], 0.29%; in assay [6] it was -6.31%.
On to `O=C(O)c1cc(N2C(=O)C=CC2=O)cc(N2C(=O)C=CC2=O)c1`, for which the Inhibition is -1.11% in assay [1]; -6.34% in assay [2]; 5.17% in assay [3]; 6.14% in assay [4]; 5.6% in assay [5]; -4% in assay [6].
For the molecule `O=C(NCc1ccco1)Nc1ccc([N+](=O)[O-])cc1`, the Inhibition in assay [1] is 14.72%; in assay [2], 3.43%; in assay [3] it was 4.45%; in assay [4], 18.95%; in assay [5], 5.76%; in assay [6], -12.12%.
As for `CCCCNCC1CCCO1` (stereo not given), the Inhibition was 9.4% in assay [1]; -3.42% in assay [2]; 8.45% in assay [3]; 9.23% in assay [4]; -0.1% in assay [5]; -3.66% in assay [6].
`O=C(O)CCN1c2ccccc2Sc2ccccc21`: the Inhibition in assay [1] was 8.2%; in assay [2], -9.93%; in assay [3] it was 16.66%; in assay [4], 14.48%; in assay [5], 16.7%; in assay [6] it was -15.83%.
In the case of `c1ccc(-c2nnc(-c3ccccn3)s2)nc1`, the Inhibition was 3.28% in assay [1]; -18.69% in assay [2]; 9.86% in assay [3]; 4.63% in assay [4]; 4.16% in assay [5]; -18.42% in assay [6].
In the case of `COc1cc(/N=N/c2cccc(S(N)(=O)=O)c2)c2ccccc2c1N`, the Inhibition is -2.34% in assay [1]; 3.92% in assay [2]; -3.15% in assay [3]; 14.2% in assay [4]; 0.44% in assay [5]; -17.61% in assay [6].
Take `CSc1nc2nc(C(O)c3ccccc3)nc-2c[nH]1` (stereo not given): the Inhibition in assay [1] is 9.64%; in assay [2], 6.4%; in assay [3] it was -14.24%; in assay [4] it was 16.25%; in assay [5] it was 8.94%; in assay [6], 28.87%.
Turning to `CCc1nc(NC(C)(C)C)c2cnn(-c3ccccc3)c2n1`, the Inhibition is 6.25% in assay [1]; 2.78% in assay [2]; 2.08% in assay [3]; 23.15% in assay [4]; 15.4% in assay [5]; -0.88% in assay [6].
`CN(C)c1nc(Cl)nc2c1nc(Cl)n2C1CCCCO1` (stereo not given): the Inhibition in assay [1] is 8.01%; in assay [2] it was -7.69%; in assay [3], 0.28%; in assay [4], 5.28%; in assay [5] it was 1.95%; in assay [6] it was -3.53%.
In the case of `Oc1ncc(I)cc1I`, the Inhibition in assay [1] turned out to be 37.5%; in assay [2] it was 6.08%; in assay [3], 2.67%; in assay [4], 22.74%; in assay [5] it was 4.4%; in assay [6], 23.72%.
Turning to `Cc1nc(O)c2c3c(sc2n1)CCCC3`, the Inhibition in assay [1] is 1.78%; in assay [2] it was -6.79%; in assay [3], 6.4%; in assay [4], -0.52%; in assay [5], -0.04%; in assay [6], -11.89%.
Consider `COc1ccc(Cc2nnc(SC)n2-c2ccc(F)cc2)cc1OC`, for which the Inhibition was 7.78% in assay [1]; -2.89% in assay [2]; 10.28% in assay [3]; 14.43% in assay [4]; 2.19% in assay [5]; -3.12% in assay [6].
In the case of `CCN(CC)C(=O)Cn1ccc(NC(C)=O)nc1=O`, the Inhibition in assay [1] was -5.08%; in assay [2], -19.36%; in assay [3], 5.52%; in assay [4] it was 3.42%; in assay [5], 0.38%; in assay [6], -8.8%.
With `OCc1ncccc1O`, the Inhibition was -1.04% in assay [1]; -10.34% in assay [2]; -5.68% in assay [3]; 25.51% in assay [4]; 3.22% in assay [5]; 0.67% in assay [6].
